Compound activity as filed in PubChem BioAssay.
Compounds with a hit are over-represented: about 12% of the library has one in this group of screens.
PI5P4K alpha inh – blocks human PI5P4K alpha kinase activity | P48426 | PI5P4Kalpha enzyme, ADP-Glo luminescence, 60 min; active compounds read low | max response, % | hit rate 1.2% among 330,000; active = max response of -50% or lower; inconclusive = between -30% and -50%; inactive = -30% or higher; also: value at the top dose of about 77 µM; % is scaled to controls: 0 for no effect and ±100 for the full control effect
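qHTS, 1536-well: enzyme/substrate mix, compound by pin tool, 5 microM ATP final; RT 60 min; ADP-Glo reagents 1 (45 min) then 2 (30 min); luminescence.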
JMJD2A Tudor – inhibitors of human JMJD2A Tudor domain. Potency, µM (doses to about 114 µM), without a hit: at the top dose activity change, negative = inhibition, most hits filed as inhibitors. AlphaScreen JMJD2A-Tudor / H3K4me3 peptide binding. AID 504339. hit rate 4.4% among 390,000; also: potency is read from the fitted curve at half-maximal effect; % is scaled to controls: 0 for no effect and ±100 for the full control effect; nearly all actives have a fitted effect of over 50% in size
G9a inh – inhibitors of human histone lysine methyltransferase G9a. G9a H3K9 monomethylation, AlphaScreen, 2 h. Q96KQ7. hit rate 8.8% among 350,000. Potency, µM (highest dose often 102 µM), inactives show at the top dose activity, negative = inhibition, actives largely listed as inhibitors. AID 504332; also: potency is read from the fitted curve at half-maximal effect; % is scaled to controls: 0 for no effect and ±100 for the full control effect; nearly all actives have a fitted effect of over 75% in size
Target sequence (Q96KQ7 913-1193 limits assumed): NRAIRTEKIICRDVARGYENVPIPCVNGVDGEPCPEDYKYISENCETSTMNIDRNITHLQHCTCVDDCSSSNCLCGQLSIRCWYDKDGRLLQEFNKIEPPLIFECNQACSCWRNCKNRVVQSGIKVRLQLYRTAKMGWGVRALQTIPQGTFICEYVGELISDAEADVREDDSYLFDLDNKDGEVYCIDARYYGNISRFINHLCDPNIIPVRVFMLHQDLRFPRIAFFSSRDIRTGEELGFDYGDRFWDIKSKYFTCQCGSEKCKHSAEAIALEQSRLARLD
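Quantitative HTS format: methyltransferase activity on a biotin-tagged H3K9 peptide is measured by AlphaScreen, using a rabbit anti-monomethyl-H3K9 antibody with streptavidin donor and anti-IgG acceptor beads. Final levels are 20 nM enzyme, 500 nM peptide, 20 uM SAM; 2 h RT.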
HP1b chromo inh – inhibitors of HP1-beta chromodomain binding to methylated histone tails | P83916 | AlphaScreen HP1-beta / biotin-H3K9me3 peptide binding | hit rate 0.56% among 390,000 | Potency, µM (highest dose often 114 µM), inactives show at the highest dose activity change, negative = inhibition, usual class: inhibitors; also: potency is read from the fitted curve at half-maximal effect; nearly all actives have a fitted effect of over 70% in size
Target sequence (P83916 whole entry, looked up): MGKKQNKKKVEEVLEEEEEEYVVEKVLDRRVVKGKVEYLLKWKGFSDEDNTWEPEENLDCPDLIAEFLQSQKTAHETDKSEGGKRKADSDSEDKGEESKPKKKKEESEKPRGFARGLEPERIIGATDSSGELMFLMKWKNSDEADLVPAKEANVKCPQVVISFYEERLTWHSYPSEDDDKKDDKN
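AlphaScreen: HP1-beta (50 nM) preformed 30 min with biotin-H3(1-18)K9me3 peptide (50 nM) in PBS pH 7.4, 0.01% Tween-20. Compound added for 30 min at RT, then streptavidin donor/nickel chelate acceptor beads (10 ug/mL) for 30 min.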
PLK1 PBD inh – blocks phosphopeptide binding to human PLK1 polo-box domain; hit rate 2.8% among 360,000; P53350; AID 720504; Plk1 PBD binding of FITC phosphopeptide, fluorescence polarization; Potency, µM, inactives show max response, negative = inhibition, usual class: inhibitors; also: potency is read from the fitted curve at half-maximal effect; series mostly up to about 57 µM; % is scaled to controls: 0 for no effect and ±100 for the full control effect; nearly all actives have a fitted effect of over 65% in size
BAZ2B inh – inhibitors of human BAZ2B bromodomain; Q9UIF8; AlphaScreen BAZ2B-H3K14Ac peptide displacement; Potency, µM (titrated, usually from 114 µM), without a hit: top-dose activity change, negative = inhibition, hits mostly inhibitors; hit rate 4.4% among 360,000; also: potency is read from the fitted curve at half-maximal effect; % is scaled to controls: 0 for no effect and ±100 for the full control effect; nearly all actives have a fitted effect of over 60% in size
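Inhibition is scored as reduced AlphaScreen emission. The BAZ2B/b-H3(5-23)K14Ac complex (50 nM each) in PBS pH 7.4, 0.01% Tween-20 meets compound (up to 110 uM) for 30 min at RT before bead addition.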
The depositor's hits bear a star; ? = inconclusive; . = no result shown; [ ] = dose if it differs, or a comment. Unless noted, calls follow the shape of the dose curve; as a rule, active = well fitted curve in the direction sought with a large enough effect; inconclusive = small, poorly fitted or top-dose-only effect, or another doubt; inactive = no such curve, though single readings can be large; an effect the other way counts as inactive or inconclusive.

SMILES	PI5P4K alpha inh	JMJD2A Tudor	G9a inh	HP1b chromo inh	PLK1 PBD inh	BAZ2B inh
Oc1[nH]c2ccccc2c1N=Nc1ccccn1	0	-26%	.	29%	1%	.
NC(=O)c1c(NC(=O)c2ccccc2C(=O)O)sc2c1CCCC2	-9	-6%	18%	34%	-10%	?
O=C(c1cccs1)N1CCN(Cc2ccccc2[N+](=O)[O-])CC1	-15	?	11µM*	?	-14%	56µM*
CCc1nc2c(OCc3ccc(Cl)cc3Cl)cccn2c1N(C)C(C)=O	-5	.	.	.	2%	.
CC(C)(C)OC(=O)NC(Cc1ccccc1)C(O)c1ccco1 (centres undefined)	.	-16%	.	35%	.	.
O=C(NCc1n[nH]c(=S)n1-c1ccc(Cl)c(Cl)c1)c1ccc(S(=O)(=O)N2CCOCC2)cc1	3	-22%	8.9µM*	27%	-8%	-16%
COc1ccccc1Cc1c(-c2ccccc2)nc2ccc(Cl)cn12	-24	.	.	.	-8%	.
O=c1c2ccccc2nnn1CSc1nnc2sc3ccccc3n12	.	.	7.1µM*	.	.	-4%
Cn1c(SCC(=O)Nc2ccc(N3CCOCC3)cc2)nnc1-c1ccco1	5	-21%	1%	-15%	-11%	-23%
CCc1c(C)[nH]c2ccc(OC)cc2c1=S	-9	-17%[11.4 µM]	4.5µM*	?	13µM*	?
CCOC(=O)c1ccc(-n2c(C)ccc2C)cc1	0	-6%	-12%[59 µM]	40%	0%	-4%
O=C(NNc1nc(-c2ccc(F)cc2)cs1)c1ccccc1	-53*	-19%	22µM*	?	?	-17%
Fc1ccc(NC(=S)Nc2ccc3nccnc3c2)cc1	-2	-16%	40µM*	35%	-10%	-17%
Cc1c(-c2cc(C(=O)O)c3ccccc3n2)cnn1C	-1	-12%	45µM*	32%	-4%	-39%
CC1(C(=O)Nc2ccc(F)c(Cl)c2)Cc2c(-c3ccccc3)ccnc2O1 (centres undefined)	22	.	.	.	3%	.
COCCN(C(=O)CSc1nnc(-c2ccccc2C)n1C)c1c(N)n(Cc2ccccc2)c(=O)[nH]c1=O	-1	-18%	8.9µM*	1%	-7%	-12%
Cc1ccc(N=Cc2cc(Cc3ccccc3Cl)cc([N+](=O)[O-])c2O)c(O)c1	-69*	14µM*	32µM*	?	?	25µM*
COc1cccc(CNc2nc(Cl)nc3nc[nH]c23)c1	.	-11%	.	29%	.	.
Cc1ccccc1-n1c(SCC(=O)N2CCOCC2)nc(O)c(Cc2ccccc2)c1=O	-2	0%	.	26%	-17%	-9%
COc1ccc(C=C2Cc3ccccc3C2=O)cc1	-8	.	.	.	-16%	.
COc1cc2c(cc1OC)C[N+](C)(C)CC2	-5	50µM*	-10%[12.7 µM]	9%	-6%	-6%
CCS(=O)(=O)c1nc2ccccc2n1CC(=O)Nc1ccccc1C(=O)OC	.	-12%	-2%[59 µM]	20%	.	-7%
CCN(CC)C(=O)C1CCN(Cc2ccc(OCc3ccccc3)cc2)CC1	0	22µM*	10µM*	?	-2%	?
CC(C)(C)C1CCC(=NNC(=O)CC(=O)NCc2ccccc2)CC1 (centres undefined)	1	-1%	?	41%	-4%	5%
CN1CCN(c2ccccc2NC(=O)c2ccc(N3CCOCC3)c([N+](=O)[O-])c2)CC1	-2	?	?	?	-4%	-29%
SMILES	PI5P4K alpha inh	JMJD2A Tudor	G9a inh	HP1b chromo inh	PLK1 PBD inh	BAZ2B inh
Cc1ccc2c(c1)c(=O)c(C(=O)c1ccncc1)cn2CC(=O)Nc1ccc(C(C)C)cc1	.	-28%	-16%[59 µM]	23%[57 µM]	.	1%
COc1ccc(NC2=C(C(C)=O)C(c3ccc(OC)cc3)C(C(C)=O)C(C)(O)C2)cc1 (centres undefined)	-6	-5%[11.4 µM]	?	-12%	-19%	-21%
COc1ccc(F)cc1-c1cc(NC=O)c2ncc(-c3cccc(C(=O)N(C)C)c3)n2c1	-51*	.	.	.	-18%	.
COc1ccc(-c2cn3c(C)c(C(=O)N4CCc5ccccc5C4)sc3n2)cc1	-1	?	35µM*	-6%	-9%	?
Cc1cc(C)cc(NC(=O)Cn2nnc(C(=O)Nc3cc(C)cc(C)c3)c2N)c1	.	-9%	6%[59 µM]	31%	.	.
CCc1ccc(C(=O)CSc2nc3cc(S(=O)(=O)N4CCOCC4)ccc3n2CC)cc1	-18	-16%	45µM*	?	-19%	-11%
COc1cccc(CNC(=O)c2sc3nc[nH]c(=O)c3c2C)c1	.	1%	16%[59 µM]	10%[57 µM]	.	5%
COCCCn1c(=S)[nH]c2sc3c(c2c1=O)CCCC3	-19	?	8.9µM*	2%	?	-4%
COc1ccc(OC)c2sc(N(CCN(C)C)C(=O)c3ccc4ccccc4c3)nc12	7	?	16µM*	-19%[57 µM]	-16%	?
CC(C)Oc1cccc(C(=O)Nc2ncn[nH]2)c1	-1	-20%	.	54%	-14%	50µM*
O=C(CC1C(=O)NCCN1CC(c1ccccc1)c1ccccc1)NC1CC1 (centres undefined)	2	3%	45µM*	41%	-11%	-10%
Cc1noc(NS(=O)(=O)c2ccc(NC(=O)/C=C/c3ccc(C(C)C)cc3)cc2)c1C	0	-35%	45µM*	-2%	?	?
Cc1cc(Cl)c2c(c1)[C@]1(C(=O)N2)[C@@H]2C(=O)N(Cc3ccccc3)C(=O)[C@@H]2[C@@H]2CCCN21	-8	-31%[57.1 µM]	45µM*	18%	-16%	?
COc1cc(/C=C2\CCc3c2nc2ccccc2c3C(=O)O)cc(OC)c1OC	-62*	89µM*	14µM*	-26%	17µM*	45µM*
O=C(Nc1cccc(F)c1)N1CCCCCC1	-1	-3%	64%	27%	2%	1%
Cc1ccc(C(=O)N/C(=C/c2ccco2)C(=O)Nc2cccc(C(=O)O)c2)cc1	-53*	79µM*	.	2%	-20%	22%
N#Cc1c(N)[nH]c(=S)c(C#N)c1-c1ccccc1	.	?	1.1µM*	-5%	?	.
CNC(=O)N(O)C1N(/N=C/c2ccc(SC)cc2)C(=S)SC1(C)C (centres undefined)	2	-24%	-1%	19%	-8%	-35%
COc1ccc(NC(=O)c2ccc(F)c(F)c2)c2ccccc12	-2	-5%	17%	32%	3%	2%
COc1ccc(-c2cc(C(C)=O)c(C)n2CCC(=O)Nc2ccc(C(F)(F)F)cc2)cc1	.	-19%	-14%[59 µM]	-7%	.	4%
CC(C)Oc1ccc(C2C(C#N)=C(N)Oc3c2oc(CO)cc3=O)cc1 (centres undefined)	2	-6%	-29%	46%	-9%	-19%
CCOC(=O)c1ccccc1NC(=O)CN(c1ccccc1)S(=O)(=O)c1ccc(OCC)cc1	.	2%	-22%[59 µM]	44%	.	3%
CCOCc1nnc(NC(=O)c2cc(OC)cc(OC)c2)s1	-2	-27%	32µM*	21%	-7%	-16%
O=C(CSc1nnc2c(n1)[nH]c1ccc(F)cc12)Nc1ccccc1F	-5	-3%	-34%	31%	-4%	17%
